Shown are actives, neighbours in structure and some others; about 6.2% of the full set was active somewhere.
RORgamma inh – qHTS for inhibitors of ROR gamma transcriptional activity; Potency, µM (highest dose often 53.6 µM), hits mostly inhibitors; Drosophila S2 Gal4-RORgamma UAS-luciferase reporter, 20 h; 310,000 tested, 5.4% active; Nuclear receptor ROR-gamma (Mus musculus), P51450; also: nearly all actives have a fitted effect of over 60% in size
Target sequence (P51450 whole entry, looked up, the tested form may be a part): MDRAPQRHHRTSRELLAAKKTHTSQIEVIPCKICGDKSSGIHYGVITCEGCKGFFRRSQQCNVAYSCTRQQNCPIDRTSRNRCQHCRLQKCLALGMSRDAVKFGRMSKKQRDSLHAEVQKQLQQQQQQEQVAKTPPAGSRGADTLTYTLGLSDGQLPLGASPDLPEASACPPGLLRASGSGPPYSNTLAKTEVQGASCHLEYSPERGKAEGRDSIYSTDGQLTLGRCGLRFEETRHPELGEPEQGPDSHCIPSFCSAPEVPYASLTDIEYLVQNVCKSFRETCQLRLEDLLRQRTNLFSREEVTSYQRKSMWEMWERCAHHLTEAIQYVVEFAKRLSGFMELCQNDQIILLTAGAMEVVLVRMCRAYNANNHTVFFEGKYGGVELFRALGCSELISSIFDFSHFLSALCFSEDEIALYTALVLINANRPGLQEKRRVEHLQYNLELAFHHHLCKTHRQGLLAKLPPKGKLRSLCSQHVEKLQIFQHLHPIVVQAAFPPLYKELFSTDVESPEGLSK
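Luciferase reporter read in Schneider cells carrying Gal4-RORγ (mouse) and UAS-Photinus luciferase; cells given compound 1 h before 700 uM copper sulfate induction, then incubated 20 h at ambient temperature.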
VP16 counter – VP16 counterscreen qHTS for inhibitors of ROR gamma transcriptional activity. Drosophila S2 Gal4-VP16 UAS-luciferase, luminescence, 20 h. Potency, µM (doses to about 53.6 µM), hits mostly inhibitors. 310,000 tested, 3.5% active;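 also: Gal4-VP16 expression switched on by copper sulfate through the metallothionein promoter; nearly all actives have a fitted effect of over 50% in size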
KinaseGlo FLuc – Counterscreen for Luciferase (Kinase-Glo TM) Inhibition; AID 1379, 2008; Luciferin 4-monooxygenase (Photuris pensylvanica), Q27757; Kinase-Glo luciferase, ATP luminescence, 8 min; 200,000 tested, 0.28% active; Potency, µM (highest dose often 38.3 µM), hits mostly inhibitors; also: nearly all actives have a fitted effect of over 60% in size
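Compound is pinned into ATP-containing buffer (10 uM ATP, imidazole pH 7.2, 7 mM MgCl2). Kinase-Glo luciferase reagent is then added. Light output is recorded following an 8-min room-temperature incubation.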
Hits are given with their value; [ ] = another dose, or the depositor's remark. Calls follow the shape of the dose curve; as a rule, active = well fitted curve in the direction sought with a large enough effect; inconclusive = small, poorly fitted or top-dose-only effect, or another doubt; inactive = no such curve, though single readings can be large; an effect the other way counts as inactive or inconclusive.

Screening CCC1=C(C[C@H]2NCCc3ccccc32)C[C@@H]2c3cc(OC)c(OC)cc3CCN2C1 returned KinaseGlo FLuc inactive[7.66 µM].
`CCN(Cc1ccccc1)C(=O)c1ccc(CS(=O)c2ccccc2C)o1` (stereo not given) gave RORgamma inh inactive and VP16 counter inactive.
`CC(C)(C)c1ccc(OCCNC(=S)NC(=O)c2cccnc2)cc1` gave RORgamma inh 13µM, VP16 counter inconclusive and KinaseGlo FLuc inactive.
`CC(C)(C)c1ccc(C(=O)NC(=S)NCc2cccnc2)cc1` gave RORgamma inh inactive, VP16 counter inactive and KinaseGlo FLuc inactive.
CCC(=O)Nc1ccc(C(=O)CSc2nc3ccccc3cc2CC)cc1 was read as RORgamma inh inconclusive, VP16 counter inconclusive and KinaseGlo FLuc inactive.
For COc1ccc(NC(=S)NC(=O)Cc2ccccc2)cc1 the results were RORgamma inh 8.9µM and VP16 counter 7.1µM.
Screening CCCCC(=O)NC(=S)Nc1cc(C(=O)O)ccc1OC returned RORgamma inh inactive, VP16 counter inactive and KinaseGlo FLuc inactive.
`Cc1ccc(NC(=O)N2CCCc3ccccc32)cc1` gave RORgamma inh inactive, VP16 counter inactive and KinaseGlo FLuc inactive.
`COc1c2c(cc3c1C(CC(O)C(C)C)N(C)CC3)OCO2` (stereo not given) gave RORgamma inh inactive, VP16 counter inactive and KinaseGlo FLuc inactive.
Screening O=C1CC(=O)N(CCNc2ncc(C(F)(F)F)cc2Cl)C(=O)N1 returned RORgamma inh inactive, VP16 counter inactive and KinaseGlo FLuc inactive.
Screening O=C(O)c1ccc2c(c1)C(=O)N([C@H](Cc1ccc3ccccc3c1)C(=O)O)C2=O returned RORgamma inh inactive and VP16 counter inactive.
Screening CCCC(=O)NC(=S)Nc1ccccc1N1CCOCC1 returned RORgamma inh 11µM, VP16 counter inconclusive and KinaseGlo FLuc inactive.
Screening COc1ccnc(Oc2ccccc2)c1C#N returned RORgamma inh inactive, VP16 counter inactive and KinaseGlo FLuc inactive.
Screening COCCCN1C(=O)/C(=C/c2ccc(CNS(=O)(=O)c3ccccc3)o2)C(C(=O)OC)=C1C returned RORgamma inh inactive, VP16 counter inactive and KinaseGlo FLuc inactive.
`COC(=O)/C(=C/c1ccco1)NC(=O)c1ccco1` gave RORgamma inh inactive, VP16 counter inactive and KinaseGlo FLuc inactive.
CCc1cc2c(=O)oc(-c3ccccc3F)nc2s1 was read as RORgamma inh inactive[1.91 µM] and VP16 counter inactive.
Screening Cc1ccc(NC(=O)c2nc[nH]c2C(=O)Nc2ccc(C)cc2)cc1 returned RORgamma inh 1.4µM, VP16 counter 2.8µM and KinaseGlo FLuc inactive.
CCCCCC(=O)NC(=S)Nc1ccc(N2CCOCC2)cc1 was read as RORgamma inh 1.3µM, VP16 counter 2.2µM and KinaseGlo FLuc inactive.
For COc1cc(-n2c(C)nc3cc(C(=O)N4CCOCC4)ccc32)cc(OC)c1OC the results were RORgamma inh inactive, VP16 counter inactive and KinaseGlo FLuc inactive.
`Cn1c(N)nc2nc(CCc3ccccc3)c(=O)[nH]c2c1=O` gave RORgamma inh inactive and VP16 counter inactive.
For O=P(O)(O)C(O)(Cc1cccnc1)P(=O)(O)O the results were RORgamma inh inactive[10 µM] and VP16 counter inactive.
COc1cccc2sc(N(C)c3ccccc3)nc12 was read as RORgamma inh inconclusive, VP16 counter inactive and KinaseGlo FLuc inactive.
CC(C)(CNC(=O)c1ccc([N+](=O)[O-])c(Cl)c1)CNC(=O)c1ccc([N+](=O)[O-])c(Cl)c1 was read as RORgamma inh inconclusive, VP16 counter 5µM and KinaseGlo FLuc inactive.
For CCC(C)C(N)C(=O)NC(CC(N)=O)C(=O)NC(CC(C)C)C(=O)NC(CCCCN)C(=O)NC(C)C(=O)NC(CC(C)C)C(=O)NC(C)C(=O)NC(C)C(=O)NC(CC(C)C)C(=O)NC(C)C(=O)NC(CCCCN)C(=O)NC(CCCCN)C(=O)NC(C(=O)NC(CC(C)C)C(N)=O)C(C)CC (stereo not given) the results were RORgamma inh inconclusive and VP16 counter 18µM.
For CC(C)C(NC(=O)C(CC(=O)O)NC(=O)C(CCCCN)NC(=O)C(N)CCCN=C(N)N)C(=O)NC(Cc1ccc(O)cc1)C(=O)O (stereo not given) the results were RORgamma inh inactive and VP16 counter inactive.
Cc1ccc(-c2nnc(SCC(=O)Nc3ccccc3F)o2)cc1 was read as RORgamma inh inactive, VP16 counter inactive and KinaseGlo FLuc inactive.
`O=C(CN1C(=O)/C(=C\c2ccc(F)cc2)Oc2ccccc21)N1CCN(c2ccccn2)CC1` gave RORgamma inh inactive, VP16 counter inactive and KinaseGlo FLuc inactive.
Cc1cc(=O)[nH]c(N/N=C/C=C/c2ccccc2)n1 was read as RORgamma inh 13µM, VP16 counter inactive and KinaseGlo FLuc inactive.
For COc1ccccc1CNC(=O)/C(C#N)=C/c1ccc(OC)c(OC)c1OC the results were RORgamma inh inconclusive and VP16 counter inactive.
For COc1ccc(-n2c(=S)[nH]c3ccccc32)cc1 the results were RORgamma inh 4.5µM, VP16 counter 20µM and KinaseGlo FLuc inactive.
`FC(F)(F)c1cccc(Cc2noc(CN(Cc3ccccn3)CC3CCCO3)n2)c1` (stereo not given) gave RORgamma inh inactive and VP16 counter inactive.
CC1=NC(=O)C(N=Nc2cccc(C(=O)O)c2)N1c1ccccc1 (stereo not given) was read as RORgamma inh 5.6µM, VP16 counter 8.9µM and KinaseGlo FLuc inactive.
`Cc1ccc(NC(=O)Cn2ccc(=O)[nH]c2=O)cc1` gave RORgamma inh inactive and VP16 counter inactive.
COC(=O)c1cccc(NC(=O)c2onc3c2CCCC3)c1 was read as RORgamma inh 7.1µM, VP16 counter inconclusive and KinaseGlo FLuc inconclusive.
`COc1ccc(C2c3c(ncn(CCN4CCOCC4)c3=N)Oc3ccc4ccccc4c32)cc1OC` (stereo not given) gave RORgamma inh inactive, VP16 counter 13µM and KinaseGlo FLuc inactive.
`CC1CSc2n(-c3cccc(C(F)(F)F)c3)cc(-c3ccccc3)[n+]21` (stereo not given) gave RORgamma inh inactive, VP16 counter inactive and KinaseGlo FLuc inactive.
Screening Cc1c(C(=O)Nc2ccc(F)cc2)nnn1-c1cccc(C(F)(F)F)c1 returned RORgamma inh inconclusive, VP16 counter 16µM and KinaseGlo FLuc inactive.
For O=C(O)P(=O)(O)O the results were RORgamma inh inactive, VP16 counter inactive and KinaseGlo FLuc inactive.
`Cc1cc(O)c(C)c(O)c1/C=N/NC(=O)c1cccnc1` gave RORgamma inh 7.9µM and VP16 counter 7.9µM.
`COc1ccc(/C=C(\NC(=O)c2ccccc2)C(=O)N/N=C/c2ccncc2)cc1` gave RORgamma inh inactive, VP16 counter inactive and KinaseGlo FLuc inactive.
CCOc1ccc(Br)cc1S(=O)(=O)Nc1nc(CN2CCOCC2)nc2sc(C)c(C)c12 was read as RORgamma inh inactive, VP16 counter inactive and KinaseGlo FLuc inactive.
`COCCCN=Cc1c(C)[nH]n(-c2ccc(Br)c(C)c2)c1=O` gave RORgamma inh 7.1µM, VP16 counter 6.3µM and KinaseGlo FLuc inactive.
Cc1oc(-c2cccc(Cl)c2)nc1CN(C)C1CCOC1 (stereo not given) was read as RORgamma inh inconclusive, VP16 counter inactive and KinaseGlo FLuc inactive.
O=C(c1cccc(F)c1)N1CCC2(CC1)NCCc1[nH]cnc12 was read as RORgamma inh inactive and VP16 counter inactive.
O=C(Nc1ccc(N2CCCC2)cc1)c1cccc(F)c1 was read as RORgamma inh inactive, VP16 counter inactive and KinaseGlo FLuc inconclusive.
`O=C(CO)N/N=C/c1c2ccccc2cc2ccccc12` gave RORgamma inh inactive, VP16 counter inactive and KinaseGlo FLuc inactive.
Screening O=C(c1ccccc1)N1N=C(C(F)(F)F)CC1(O)c1ccccc1 (stereo not given) returned RORgamma inh inactive[1.91 µM] and VP16 counter inconclusive.
For CC(=O)Nc1nc2ccc(NC(=O)c3ccco3)cc2s1 the results were RORgamma inh inactive, VP16 counter inactive and KinaseGlo FLuc inactive.

Bioassay records: PubChem BioAssay, National Center for Advancing Translational Sciences (NCATS)
